Laboratory results from PubChem BioAssay (Tox21).
Where “and” joins values, the source holds several entries; their conditions need not be identical. Identical values can stand only once. Records with an inconclusive call do not appear. A number with no mark means an inactive call. Calls of active or inactive are those of the source. Calls follow the shape of the dose curve; as a rule, active = well fitted activation curve with a large enough effect in the repeat runs; inconclusive = weak or mixed curves; inactive = no such curve, though single readings can be large or run the other way.

molecular target: Nuclear receptor subfamily 1 group I member 2 (Rattus norvegicus) (UniProt Q9R1A7); experiment: Rat pregnane X receptor (rPXR) activation by small molecules, qHTS assay (AID 1346983); conditions: rPXR luciferase reporter cells, One-Glo luminescence, 24 h; max activation: stronger effect = higher value; also: nearly all actives have a fitted effect of over 20% in size
Sequence (Q9R1A7 whole entry, looked up): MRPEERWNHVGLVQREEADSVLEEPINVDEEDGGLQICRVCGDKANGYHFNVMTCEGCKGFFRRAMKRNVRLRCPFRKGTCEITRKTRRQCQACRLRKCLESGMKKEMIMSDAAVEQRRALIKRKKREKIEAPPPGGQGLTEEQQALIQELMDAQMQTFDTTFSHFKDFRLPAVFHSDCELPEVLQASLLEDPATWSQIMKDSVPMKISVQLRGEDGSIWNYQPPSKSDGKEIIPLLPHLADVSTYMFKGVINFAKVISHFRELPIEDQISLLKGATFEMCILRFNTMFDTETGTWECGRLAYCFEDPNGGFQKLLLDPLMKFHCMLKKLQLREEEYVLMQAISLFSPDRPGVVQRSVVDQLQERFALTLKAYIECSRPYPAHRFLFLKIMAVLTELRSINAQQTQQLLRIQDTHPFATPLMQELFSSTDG
In short: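 Luminescent readout (One-Glo luciferase, 30 min room temperature) followed 24 hr compound treatment at 37 C of rPXR cells plated 2,000 per well and preincubated 5hr; qHTS format with compounds delivered in DMSO.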
% is scaled to controls: 0 for no effect and ±100 for the full control effect; potency is read from the fitted curve at half-maximal effect.

Structure (SMILES) | max activation | Potency
C=CCN1CC[C@]23c4c5ccc(O)c4O[C@H]2C(=O)CC[C@@]3(O)[C@H]1C5 | -2.21% and -3.34% | 
CC(=O)[C@H]1CC[C@H]2[C@@H]3CC[C@H]4C[C@](C)(O)CC[C@]4(C)[C@H]3CC[C@]12C |  | 3.98 µM (active)
C#CCOC(C(=O)OCCN(C)C)(c1ccccc1)c1ccccc1 | -6.97% | 
